# PubChem BioAssay (EPA / NIEHS)
# Inconclusive results are not listed. Active and inactive are the calls of the source. Rule for the calls: active = hit-call score of the fitted dose curve at least 0.9, where 1 is the maximum; inconclusive = response in the unintended direction; inactive = score below 0.9.
# Columns and labels:
# [1] = molecular target: Estrogen receptor (Homo sapiens) (UniProt P03372); experiment: NVS_NR_hER: NovaScreen (NVS) Nuclear Receptor Binding Assay for human Estrogen Receptor (ER) (AID 2283348)
# Chain of Estrogen receptor (Homo sapiens) (P03372 whole entry, looked up, the tested form may be a part): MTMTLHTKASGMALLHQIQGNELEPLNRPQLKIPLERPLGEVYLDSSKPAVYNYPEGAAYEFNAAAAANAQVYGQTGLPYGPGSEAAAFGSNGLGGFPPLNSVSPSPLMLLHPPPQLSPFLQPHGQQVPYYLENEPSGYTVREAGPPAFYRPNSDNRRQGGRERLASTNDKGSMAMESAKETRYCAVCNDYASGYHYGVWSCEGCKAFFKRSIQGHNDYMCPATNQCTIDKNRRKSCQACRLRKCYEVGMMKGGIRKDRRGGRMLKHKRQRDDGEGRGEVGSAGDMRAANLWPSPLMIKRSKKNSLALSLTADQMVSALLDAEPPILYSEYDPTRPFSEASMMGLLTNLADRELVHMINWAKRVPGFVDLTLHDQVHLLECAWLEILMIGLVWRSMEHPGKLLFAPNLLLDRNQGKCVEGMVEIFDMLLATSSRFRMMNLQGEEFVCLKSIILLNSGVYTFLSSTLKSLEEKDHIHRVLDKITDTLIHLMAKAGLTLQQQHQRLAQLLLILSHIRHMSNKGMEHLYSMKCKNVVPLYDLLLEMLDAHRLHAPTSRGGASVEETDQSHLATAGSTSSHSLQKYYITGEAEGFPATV
# Procedure, shortened: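 Scintillation signal from bound radioligand was measured 18 hours after chemical addition to cell-free MCF7 protein extracts, with DMSO as baseline. Activity was scored as signal loss; compounds ran first at 25 uM in duplicate.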
# [2] = molecular target: Estrogen receptor (Homo sapiens) (UniProt P03372); experiment: OT_ER_ERaERa_1440: Odyssey Thera (OT) 24-hour HEK293T Protein-Complementation Assay for Estrogen Receptor-alpha/-alpha Homodimer (AID 2283349);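 note: hits raise fluorescence above DMSO for agonists and antagonists alike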
# Procedure, shortened: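 Protein-fragment complementation between two human ERα ligand-binding domains (aa 310-547) in stably transfected HEK293T cells was monitored after 24 h treatment, using fluorescence intensity relative to vehicle controls.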
# [3] = molecular target: Estrogen receptor (Homo sapiens) (UniProt P03372); experiment: OT_ER_ERaERa_0480: Odyssey Thera (OT) 8-hour HEK293T Protein-Complementation Assay for Estrogen Receptor-alpha/-alpha Homodimer (AID 2283351);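 note: rise in fluorescence from reassembled reporter fragments on ERα LBD homodimer in nucleus or whole cell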
# Procedure, shortened: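 HEK293T, stable ERα LBD (aa 310-547) PCA homodimer; 8 h compound exposure; fluorescence intensity, laser scanning cytometer; positive fitting direction, DMSO baseline.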
# [4] = molecular target: Estrogen receptor (Homo sapiens) + Estrogen receptor beta (Homo sapiens) (UniProt P03372+Q92731); experiment: OT_ER_ERaERb_0480: Odyssey Thera (OT) 8-hour HEK293T Protein-Complementation Assay for Estrogen Receptor-alpha/-beta Heterodimer (AID 2283352)
# Chain of Estrogen receptor (Homo sapiens) + Estrogen receptor beta (Homo sapiens) (P03372 whole entry, looked up, the tested form may be a part): as above
# Chain of Estrogen receptor (Homo sapiens) + Estrogen receptor beta (Homo sapiens) (Q92731 whole entry, looked up, the tested form may be a part): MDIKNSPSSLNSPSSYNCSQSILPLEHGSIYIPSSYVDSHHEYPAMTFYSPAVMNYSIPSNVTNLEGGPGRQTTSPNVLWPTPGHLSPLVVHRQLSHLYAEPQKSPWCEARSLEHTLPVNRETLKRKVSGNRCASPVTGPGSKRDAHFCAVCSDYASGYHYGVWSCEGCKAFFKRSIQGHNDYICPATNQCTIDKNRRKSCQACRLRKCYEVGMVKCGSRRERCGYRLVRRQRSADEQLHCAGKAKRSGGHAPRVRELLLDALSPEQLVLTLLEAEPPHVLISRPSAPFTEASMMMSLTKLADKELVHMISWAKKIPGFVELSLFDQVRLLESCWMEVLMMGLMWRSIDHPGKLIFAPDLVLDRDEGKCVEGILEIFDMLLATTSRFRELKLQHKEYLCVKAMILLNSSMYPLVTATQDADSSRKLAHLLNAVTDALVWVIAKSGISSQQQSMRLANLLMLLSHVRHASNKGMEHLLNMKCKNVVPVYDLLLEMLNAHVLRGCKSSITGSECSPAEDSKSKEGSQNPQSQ
# Procedure, shortened: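 Increase in mean fluorescence intensity, measured by laser scanning plate cytometry, reported ER-alpha/ER-beta LBD complementation in HEK293T cells after 8 h chemical exposure. DMSO served as baseline; basal signal is low, punctate and cytoplasmic.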
# [5] = molecular target: chimpanzee Androgen Receptor (AR), AR (gene 747460) (UniProt O97775); experiment: NVS_NR_cAR: NovaScreen (NVS) Nuclear Receptor Binding Assay for chimpanzee Androgen Receptor (AR) (AID 2283346);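 note: radioligand displacement from AR measured by scintillation counting in a cell-free assay; a loss of bound radioligand signal versus DMSO counts as binding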
# Chain of chimpanzee Androgen Receptor (AR), AR (gene 747460) (O97775 whole entry, looked up): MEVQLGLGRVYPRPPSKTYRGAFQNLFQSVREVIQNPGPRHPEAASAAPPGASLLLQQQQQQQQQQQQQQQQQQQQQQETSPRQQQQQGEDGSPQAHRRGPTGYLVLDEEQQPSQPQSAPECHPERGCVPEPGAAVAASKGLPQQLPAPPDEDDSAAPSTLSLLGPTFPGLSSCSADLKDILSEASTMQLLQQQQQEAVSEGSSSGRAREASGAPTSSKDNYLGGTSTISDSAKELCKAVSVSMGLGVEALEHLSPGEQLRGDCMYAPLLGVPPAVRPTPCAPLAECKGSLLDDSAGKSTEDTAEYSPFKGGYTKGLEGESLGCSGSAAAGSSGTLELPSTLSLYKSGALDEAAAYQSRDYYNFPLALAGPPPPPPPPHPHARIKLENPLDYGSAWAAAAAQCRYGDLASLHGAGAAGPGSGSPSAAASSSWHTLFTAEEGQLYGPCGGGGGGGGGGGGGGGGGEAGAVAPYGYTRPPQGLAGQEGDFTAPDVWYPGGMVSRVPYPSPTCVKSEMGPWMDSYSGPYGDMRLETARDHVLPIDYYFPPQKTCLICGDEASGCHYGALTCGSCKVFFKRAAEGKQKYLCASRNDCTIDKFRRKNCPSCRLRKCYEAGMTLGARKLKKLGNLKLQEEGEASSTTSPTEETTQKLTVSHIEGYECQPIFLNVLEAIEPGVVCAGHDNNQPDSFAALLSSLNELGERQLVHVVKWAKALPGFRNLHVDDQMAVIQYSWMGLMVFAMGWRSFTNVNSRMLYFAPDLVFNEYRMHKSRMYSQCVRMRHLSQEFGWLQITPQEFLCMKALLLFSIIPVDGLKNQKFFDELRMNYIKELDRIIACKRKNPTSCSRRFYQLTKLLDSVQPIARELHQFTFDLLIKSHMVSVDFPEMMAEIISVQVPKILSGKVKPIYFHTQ
# Procedure, shortened: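 Cell-free competition binding with insect-cell (Sf9/Sf21) extracted chimpanzee AR; scintillation signal from lysate at 72 h. Screened in duplicate at 25 uM, then concentration-response for actives; fitting relative to DMSO.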
structure (smiles),measurement,setting,value
O=C(O)c1cc2ccccc2cc1O,outcome,[1],inactive
CCCCCCCCOC(C)=O,outcome,[2],inactive
CN(C)c1ccc(C=O)cc1,outcome,[1],inactive
CCCCC/C=C\C=C\C(=O)OCC,AC50,[1],42.7 µM (active)
same,outcome,[2],inactive
same,outcome,[3],inactive
same,outcome,[4],inactive
NC(N)=S,outcome,[2],inactive
CCCCCCCCCCO[C@@H]1O[C@H](CO)[C@@H](O)[C@H](O)[C@H]1O,outcome,[5],inactive
same,outcome,[2],inactive
same,outcome,[3],inactive
O=C(O)CS,outcome,[2],inactive
CC(O)CNCC(C)O (stereo unspecified),AC50,[2],18 µM (active)
CC1=CCC(=C(C)C)CC1,outcome,[2],inactive
C1=COCCC1,outcome,[2],inactive
OC[C@H]1O[C@@H](O[C@H]2[C@H](O)[C@@H](O)[C@H](O)O[C@@H]2CO)[C@H](O)[C@@H](O)[C@H]1O,outcome,[2],inactive
CC(=O)OC/C=C(C)/C=C/C=C(C)/C=C/C1=C(C)CCCC1(C)C,outcome,[2],inactive
same,outcome,[3],inactive
C=C(C)C(=O)OCCC(C)OC(=O)C(=C)C (stereo unspecified),outcome,[2],inactive
same,outcome,[3],inactive
CCC(C)C1CCCCC1=O (stereo unspecified),outcome,[2],inactive
same,outcome,[3],inactive
CC1COC(=O)O1 (stereo unspecified),outcome,[2],inactive
same,outcome,[3],inactive
same,outcome,[4],inactive
NCCN1CCNCC1,outcome,[2],inactive
same,outcome,[3],inactive
O=C(O)c1ccccc1O,outcome,[2],inactive
same,outcome,[3],inactive
O=C(O)C1=NN(c2ccc(S(=O)(=O)O)cc2)C(=O)C1,outcome,[2],inactive
same,outcome,[3],inactive
O=Cc1ccccc1O,AC50,[2],92 µM (active)
same,outcome,[3],inactive
CC1=CCC(C(C)(C)O)CC1 (stereo unspecified),outcome,[2],inactive
same,outcome,[3],inactive
CCC(C)(CCCC(C)C)OC(C)=O (stereo unspecified),outcome,[2],inactive
same,outcome,[3],inactive
same,outcome,[4],inactive
CCCO,outcome,[2],inactive
same,outcome,[3],inactive
same,outcome,[4],inactive
CC(=O)Oc1c(C)c(C)c2c(c1C)CC[C@@](C)(CCC[C@H](C)CCC[C@H](C)CCCC(C)C)O2,outcome,[2],inactive
same,outcome,[3],inactive
CC(=O)N(C)C,outcome,[2],inactive
same,outcome,[3],inactive
c1ccc(Cc2ccccc2)cc1,outcome,[2],inactive
same,outcome,[3],inactive
same,AC50,[4],50 µM (active)
CCCO[Si](OCCC)(OCCC)OCCC,outcome,[2],inactive
same,outcome,[3],inactive
same,AC50,[4],38.3 µM (active)
COC(=O)C(C)Oc1ccc(Oc2ncc(C(F)(F)F)cc2Cl)cc1 (stereo unspecified),outcome,[2],inactive
CCCCCC1CCC(=O)O1 (stereo unspecified),outcome,[2],inactive
same,outcome,[3],inactive
same,outcome,[4],inactive
C1CCCNCC1,outcome,[2],inactive
same,outcome,[3],inactive
CCCCOCCOCCOCCO,outcome,[2],inactive
same,outcome,[3],inactive
COC(=O)c1cccc(C(=O)OC)c1,outcome,[2],inactive
same,outcome,[3],inactive
CC(C)(C)C1CCC(O)CC1 (stereo unspecified),outcome,[2],inactive
same,outcome,[3],inactive
same,outcome,[4],inactive
CCCCCCCCOS(=O)(=O)O,outcome,[2],inactive
same,outcome,[3],inactive
CC1=CCC(C(C)C)=CC1,outcome,[2],inactive
same,outcome,[3],inactive
COc1ccc(OC)cc1,outcome,[2],inactive
same,outcome,[3],inactive
C=C(C)C(N)=O,outcome,[2],inactive
same,outcome,[3],inactive
CCCC1CCC(=O)CC1,outcome,[2],inactive
same,outcome,[3],inactive
same,outcome,[4],inactive
CC(C)N(c1ccccc1)C(C)C,outcome,[2],inactive
same,outcome,[3],inactive
same,outcome,[4],inactive
Cc1cccc(C)c1,outcome,[2],inactive
same,outcome,[3],inactive
CN(C)C,outcome,[2],inactive
same,outcome,[3],inactive
same,outcome,[4],inactive
c1coc(CNc2ncnc3nc[nH]c23)c1,outcome,[2],inactive
COC(=O)c1ccc(C(=O)OC)cc1,outcome,[2],inactive
same,outcome,[3],inactive
same,outcome,[4],inactive
COc1ccc2[nH]cc(CCNC(C)=O)c2c1,outcome,[2],inactive
same,outcome,[3],inactive
same,outcome,[4],inactive
CC(CCO)CC(C)(C)C (stereo unspecified),outcome,[2],inactive
same,outcome,[3],inactive
same,outcome,[4],inactive
CCCCCCCCCCOC(=O)c1ccccc1C(=O)OCCCCCCCC,outcome,[2],inactive
same,outcome,[4],inactive
CCC(C)(C)C1CCC(OC)CC1 (stereo unspecified),outcome,[2],inactive
same,outcome,[4],inactive
CCCCOCCOCCO,outcome,[2],inactive
same,outcome,[4],inactive
CC(=O)C1=C(C)[C@@H]2C[C@@]3(C1)[C@H](C)CC[C@H]3C2(C)C,AC50,[2],72.1 µM (active)
same,AC50,[4],12.4 µM (active)
CCCCC(CC)COCCO (stereo unspecified),outcome,[2],inactive
same,outcome,[3],inactive
same,outcome,[4],inactive
CNC(=C[N+](=O)[O-])NCCSCc1ccc(CN(C)C)o1,outcome,[2],inactive
same,outcome,[4],inactive
CCCCCCCCCCCCS,outcome,[2],inactive
same,outcome,[4],inactive
FC(F)(F)c1ccc(Cl)c(Cl)c1,AC50,[2],12 µM (active)
same,outcome,[4],inactive
C=CC(C)CCCC(C)(C)O (stereo unspecified),outcome,[2],inactive
same,outcome,[3],inactive
same,outcome,[4],inactive
CC(=O)OC(C)(C)C,outcome,[2],inactive
same,outcome,[4],inactive
c1ccc2scnc2c1,outcome,[2],inactive
same,outcome,[4],inactive
CCO[Si](CC)(OCC)OCC,outcome,[2],inactive
same,outcome,[4],inactive
CCCCCCCCCCCCN1CCOCC1,outcome,[2],inactive
same,AC50,[4],50 µM (active)
C=CCCCCCCCCC(=O)OCC,outcome,[2],inactive
same,outcome,[4],inactive
CCCc1ccc(N)cc1,outcome,[2],inactive
same,outcome,[3],inactive
same,outcome,[4],inactive
CCC(C)COC(=O)CC(C)C (stereo unspecified),outcome,[2],inactive
same,outcome,[4],inactive
CCCC(O)C(CC)CO (stereo unspecified),outcome,[2],inactive
same,outcome,[4],inactive
CN(C)C(=O)Nc1ccccc1,outcome,[2],inactive
same,outcome,[4],inactive
CC(=O)c1ccc(O)cc1,outcome,[2],inactive
same,outcome,[3],inactive
same,outcome,[4],inactive
CC(C)C(=O)c1ccccc1,outcome,[2],inactive
same,outcome,[4],inactive
CCCCCCCCCO,outcome,[2],inactive
same,outcome,[3],inactive
same,outcome,[4],inactive
[Na+],outcome,[2],inactive
same,outcome,[3],inactive
same,outcome,[4],inactive
CCCCN(CCCC)CCCCCCN(CCCC)CCCC,outcome,[2],inactive
same,outcome,[4],inactive
CC(=O)c1ccc2ccccc2c1,outcome,[2],inactive
same,outcome,[3],inactive
same,outcome,[4],inactive
COc1cc(OC)c2ccc(=O)oc2c1,outcome,[2],inactive
same,outcome,[3],inactive
same,outcome,[4],inactive
